Source: PubChem BioAssay AID1159577 (Broad Institute, 2015)
The whole screen tested about 1,300 compounds, of which about 240 (18%) were called active. Inconclusive results (about 8%) are left out. No rule for the calls is given here. Only a sample is shown. Results with a measured potency or affinity are listed apart.

Assay: HepG2 cell cytotoxicity, dose response, cytotoxicity control, cherry-picked samples (AID 1159577)
Conditions: HepG2 cytotoxicity counterscreen, plate reader; series mostly up to 19.5 µM

SMILES	outcome
COc1ccc(S(=O)(=O)N(C)C[C@H]2Oc3c(NC(=O)Nc4ccc5c(c4)OCO5)cccc3C(=O)N([C@@H](C)CO)C[C@H]2C)cc1	inactive
CCc1nc(N2[C@H](C#N)[C@H](c3ccccc3-c3ccccc3F)[C@H]2CO)sc1C	inactive
COc1ccc(CN2CC3(CN(C(=O)Cc4ccccc4)C3)c3c([nH]c4cc(OC)ccc34)[C@H]2CO)cc1	inactive
CO[C@H]1CN(C)C(=O)c2ccc(NC(=O)Nc3cc(F)ccc3F)cc2OC[C@@H](C)N(C)C[C@H]1C	inactive
COc1ccc2c3c(n(C)c2c1)[C@H](CO)N(C(=O)CC1CC1)CC31CCN(Cc2nccs2)CC1	inactive
Cc1ccccc1S(=O)(=O)N1[C@H](C#N)[C@H](c2ccc(C#CC3CCCC3)cc2)[C@@H]1CO	inactive
CN1c2ccc(C#Cc3cccnc3)cc2[C@@H]2[C@@H](CCN2S(=O)(=O)c2ccccc2F)[C@@H]1CO	inactive
Cc1ccc(S(=O)(=O)N(C)C[C@H]2OCc3ccccc3-c3c(n(C)c4ccccc34)C(=O)N([C@@H](C)CO)C[C@@H]2C)cc1	inactive
O=S(=O)(c1ccc(-c2ccccc2)cc1)N1C[C@@H]2N[C@H](C1)[C@@H]2c1ccc(-c2cccnc2)cc1	inactive
Cn1cnc(S(=O)(=O)N2C[C@@H]3N[C@H](C2)C3c2ccc(-c3ccccc3F)cc2)c1 (stereo partly specified)	inactive
O=S(=O)(c1ccc(F)cc1)N1C[C@@H]2N[C@H](C1)C2c1ccc(-c2ccc(F)cc2)cc1 (stereo partly specified)	inactive
Cc1ccc(-c2ccc(C3[C@@H]4CN(S(=O)(=O)c5ccccc5)C[C@H]3N4)cc2)cc1 (stereo partly specified)	inactive
Cc1ccc(S(=O)(=O)N2C[C@@H]3N[C@H](C2)C3c2ccc(-c3ccncc3)cc2)cc1 (stereo partly specified)	inactive
N#Cc1ccc(-c2ccc(C3[C@@H]4CN(S(=O)(=O)c5ccc(F)cc5)C[C@H]3N4)cc2)cc1 (stereo partly specified)	inactive
COc1cccc(-c2ccc3c(c2)[C@H]2[C@H](CCN2C(=O)C2CCCC2)[C@H](CO)N3)c1	inactive
COc1ccc2c3c(n(C)c2c1)[C@@H](CO)N(C(=O)c1ccc(F)cc1)CC31CCN(C(=O)Nc2ccc(F)cc2)CC1	inactive
COc1ccc(NC(=O)N(C)C[C@@H]2Oc3cc(-c4ccc(C)cc4)ccc3S(=O)(=O)N([C@@H](C)CO)C[C@@H]2C)cc1	inactive
COc1ccc(C#Cc2ccc3c(c2)[C@H]2[C@H](CCN2C(=O)C2CCC2)[C@H](CO)N3)cc1	inactive
OC[C@@H]1CC[C@@H]2O[C@H](CCc3ccc(C#CCc4ccccc4)cc3)[C@H](n3cc(-c4ccccc4)nn3)C[C@@H]2O1	inactive
C[C@@H]1CN([C@H](C)CO)C(=O)c2cccc(NC(=O)Nc3cccc4ccccc34)c2O[C@H]1CN(C)C(=O)NC1CCCCC1	inactive
CCCNC(=O)N1CC(=O)N2[C@@H](CO)[C@@H](c3ccc(C#Cc4cccc(OC)c4)cc3)[C@@H]2C1	inactive
COc1cccc(S(=O)(=O)N(C)C[C@@H]2Oc3ncc(C#Cc4ccc(OC)c(OC)c4)cc3C(=O)N([C@H](C)CO)C[C@@H]2C)c1	inactive
COc1ccc(NC(=O)N(C)C[C@H]2OCc3ccccc3-c3c(n(C)c4ccccc34)C(=O)N([C@@H](C)CO)C[C@H]2C)c(OC)c1	inactive

SMILES	outcome
C[C@@H]1CN([C@@H](C)CO)C(=O)c2cccc(NC(=O)C3CC3)c2O[C@@H]1CN(C)C(=O)Nc1ccc(C(F)(F)F)cc1	inactive
COc1cccc(NC(=O)N2[C@H](CO)[C@@H](c3ccccc3)[C@H]2CNCC(C)C)c1	inactive
O=S(=O)(c1ccccc1)N1C[C@@H]2N[C@H](C1)C2c1ccc(-c2ccc(F)cc2)cc1 (stereo partly specified)	inactive
CC=Cc1ccc2n(c1=O)C[C@@H]1[C@@H](CO)[C@H](C(=O)N3CCC(Cc4ccccc4)CC3)N(CCC)[C@H]21 (mixture of isomers)	inactive
C[C@H](CO)N1C[C@H](C)[C@H](CN(C)Cc2ccc(Oc3ccccc3)cc2)Oc2ccc(NS(=O)(=O)c3ccc(Cl)cc3)cc2CC1=O	inactive
C[C@@H]1CN([C@H](C)CO)C(=O)c2cc(NC(=O)Nc3ccc(C(F)(F)F)cc3)ccc2O[C@H]1CN(C)C(=O)Nc1cccc2ccccc12	inactive
C[C@H](CO)N1C[C@H](C)[C@@H](CN(C)Cc2ccc(Oc3ccccc3)cc2)Oc2ccc(NS(=O)(=O)c3cn(C)cn3)cc2CC1=O	inactive
C[C@H]1CN([C@@H](C)CO)C(=O)c2cc(NC(=O)Nc3cccc4ccccc34)ccc2O[C@@H]1CN(C)Cc1ccc(Oc2ccccc2)cc1	inactive
C[C@H](CO)N1C[C@H](C)[C@@H](CN(C)C(=O)Nc2cccc3ccccc23)Oc2ccc(NC(=O)Nc3cccc4ccccc34)cc2CC1=O	inactive
CO[C@H]1CN(C)C(=O)c2cc(NC(=O)C3CC3)ccc2OC[C@@H](C)N(Cc2cc(F)ccc2F)C[C@H]1C	inactive
O=S(=O)(c1ccccc1)N1CC[C@@H]2[C@H](CO)Nc3ccc(C#CC4CCCCC4)cc3[C@@H]21	inactive
COc1ccc2c3c(n(C)c2c1)[C@@H](CO)N(C(=O)C1CCC1)CC31CN(C(=O)Nc2cccc(F)c2)C1	inactive
COc1cccc(-c2ccc3c(c2)[C@H]2[C@H](CCN2C(=O)C2CCCC2)[C@@H](CO)N3)c1	inactive
COCC#Cc1ccc([C@@H]2[C@H](CO)N3CCCCN(S(=O)(=O)c4ccc(OC)cc4)C[C@@H]23)cc1	inactive
CCC(=O)N1CC2(C1)CN(Cc1cc(F)ccc1F)[C@@H](CO)c1[nH]c3cc(OC)ccc3c12	inactive
OC[C@@H]1CC[C@@H]2O[C@H](CCc3ccc(-c4ccc(F)cc4)cc3)[C@H](n3cc(C4CC4)nn3)C[C@@H]2O1	inactive
CC(C)(C)[S@](=O)N1Cc2cc(C(=O)NCCN3CCCC3)nc(-c3cccc(-c4ccc(C#N)cc4)c3)c2[C@@H]1CCO	inactive
CCc1csc(N2[C@H](C#N)[C@H](c3ccccc3-c3ccc(F)cc3)[C@H]2CO)n1	inactive
C/C=C/c1ccc([C@H]2[C@@H](CO)N(CC3CCCCC3)[C@@H]2CNC(C)C)cc1	inactive
C/C=C/c1ccc([C@H]2[C@@H](C#N)N(C(=O)NC3CCCC3)[C@@H]2CO)cc1	inactive
C/C=C/c1ccc([C@H]2[C@@H](CO)N(C(=O)CC)[C@@H]2CNCC2CCCCC2)cc1	inactive
C/C=C/c1ccccc1[C@@H]1[C@@H](CO)N(S(=O)(=O)c2cccc(F)c2)[C@H]1C#N	inactive
C/C=C/c1ccc([C@H]2[C@@H](CO)N(CC3CCCC3)[C@@H]2CNC(=O)NC(C)C)cc1	inactive
